The list is not random: actives were taken first. Their share in the collection is about 21%.
TDP1 cell CPT: growth inhibition of DT40 Tdp1-/-;hTDP1 cells with camptothecin (screen for TDP1 inhibitors). chicken DT40 Tdp1-/-;hTDP1 cells + 20 nM CPT, ATP luminescence, 48 h. actives 12% (n = 420,000). Potency, µM (top dose mostly 46.2 µM), actives largely listed as inhibitors. AID 686979; note: nearly all actives have a fitted effect of over 55% in size
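Cell growth measured by CellTiter-Glo luminescence after a minimum 48 h, 37 C compound exposure with 20 nM CPT in Tdp1-knockout DT40 cells stably expressing hTDP1, seeded 400/well; qHTS titration format.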
D3 antag: antagonists of human D3 dopamine receptor | P35462 | D3R cells, DiscoveRx beta-arrestin luminescence, antagonist mode; hits give low values | max response, negative = inhibition, % | actives 2.5% (n = 360,000); in the data active = max response below about -50%; inconclusive = no clear call, values can overlap the other calls
Target sequence (P35462 whole entry, looked up): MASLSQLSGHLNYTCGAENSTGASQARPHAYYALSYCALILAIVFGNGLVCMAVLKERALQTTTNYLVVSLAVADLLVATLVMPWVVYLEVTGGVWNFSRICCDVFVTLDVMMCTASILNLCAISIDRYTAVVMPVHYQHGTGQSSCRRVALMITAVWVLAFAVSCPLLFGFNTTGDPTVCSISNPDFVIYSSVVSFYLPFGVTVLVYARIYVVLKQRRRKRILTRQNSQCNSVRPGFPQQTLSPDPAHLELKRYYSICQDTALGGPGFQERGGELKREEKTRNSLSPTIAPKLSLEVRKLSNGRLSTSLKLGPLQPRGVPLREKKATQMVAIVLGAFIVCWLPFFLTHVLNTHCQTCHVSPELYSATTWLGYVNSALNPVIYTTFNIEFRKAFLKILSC
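Cells expressing the human receptor were seeded at 1500 cells/well, incubated overnight at 37 degrees C in 5% CO2, then exposed to library compounds with dopamine controls for 90 minutes at 37 degrees C before luminescent detection.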
D3 ag: activates the human D3 dopamine receptor | max activation, % | AID 652048 | actives 0.58% (n = 410,000) | P35462 | D3R DiscoveRx beta-arrestin cells, luminescence, 90 min; in the data active = max activation above about 30%
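Cells at 1500/well, incubated overnight, then treated with pinned compounds (dopamine as control) for 90 min at 37 degrees C. DiscoveRx reagent added for 30 - 60 minutes at room temperature; luminescence read.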
ClpP mod: qHTS Assay for Activators of ClpP; purified B. subtilis ClpP, FRET peptide cleavage, 20 min; ATP-dependent Clp protease proteolytic subunit (Bacillus subtilis (strain 168)), P80244; Potency, µM (doses to about 57.5 µM); actives 1.9% (n = 340,000); AID 651965, 2013; active = well fitted falling curve with a large enough effect; inconclusive = small, poorly fitted or top-dose-only effect; inactive = no such curve, though single readings can be large or run the other way; note: the source files actives as falling curves though it sought activators and does not explain the sign; nearly all actives have a fitted effect of over 65% in size
Target sequence (P80244 whole entry, looked up): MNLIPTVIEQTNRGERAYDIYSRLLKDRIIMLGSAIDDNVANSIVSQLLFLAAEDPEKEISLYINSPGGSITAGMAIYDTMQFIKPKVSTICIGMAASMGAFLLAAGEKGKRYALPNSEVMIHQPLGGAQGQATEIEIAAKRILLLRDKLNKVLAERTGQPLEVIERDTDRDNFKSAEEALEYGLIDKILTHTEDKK
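FRET quenching reversal measured ClpP activation: 10 microg/mL B. subtilis ClpP at pH 8 with the FRET-FV decapeptide, read at 430 nm after 320 nm excitation. The 20-min minus 0-min signal was scaled between DMSO/no-enzyme wells and ADEP (5.8 microM final).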
TDP1 cell noCPT: qHTS for Inhibitors of human tyrosyl-DNA phosphodiesterase 1 (TDP1): qHTS in cells in absence of CPT | DT40 Tdp1-/- hTDP1 cells, no CPT, ATP luminescence, 48 h | Potency, µM (titrated, usually from 46.2 µM), hits mostly inhibitors | actives 15% (n = 420,000) | AID 686978, 2013; note: nearly all actives have a fitted effect of over 55% in size
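A cellular qHTS used chicken DT40 cells lacking endogenous Tdp1 but carrying stably transfected human TDP1. Compounds were applied without camptothecin, and cell growth kinetics were judged by ATP-dependent luminescence after ≥48 hr.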
IL1B secr inh: inflammasome signaling inhibition, IL-1 beta readout; THP-1 LPS/ATP IL-1B secretion, AlphaLISA, 16 h; hits give low values; activity change, % at 57.5 µM; actives 4.7% (n = 360,000); AID 743279; in the data active = activity change below about -50%; inconclusive = mostly about -30% to -49%
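Secreted IL-1B measured by AlphaLISA bead assay after 16 h compound exposure of THP-1 cells; compounds (final up to 57.5 uM) added 1 h before LPS (250 ng/mL) and ATP (1.25 mM) stimulation; lower signal means less secretion.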
Numbers stand for hits; ! = not confirmed by another sample; [ ] = dose if it differs, or a comment. Unless noted, calls come from the whole dose curve; as a rule, active = well fitted inhibition curve with a large enough effect; inconclusive = small, poorly fitted or top-dose-only effect; inactive = flat fitted curve, though single readings scatter.

Screening Cc1cccc(C)c1NC(=O)C1CCCN1S(=O)(=O)c1ccccc1 (stereo not drawn) returned TDP1 cell CPT inactive, D3 antag inactive, D3 ag inactive, ClpP mod inactive, TDP1 cell noCPT inconclusive and IL1B secr inh inactive.
`CCCSc1cc(N2CCCC2)nc(-c2ccccc2)n1` gave TDP1 cell CPT inactive, D3 antag inactive, D3 ag inactive, ClpP mod inactive, TDP1 cell noCPT inactive and IL1B secr inh inactive.
`COC(=O)c1ccc(Oc2c(F)c(F)nc(N3CCOCC3)c2F)cc1` gave TDP1 cell CPT inconclusive, D3 antag inactive, D3 ag inactive, TDP1 cell noCPT inconclusive and IL1B secr inh inactive.
COc1ccc(C(=S)NCS(=O)(=O)c2ccc(C)cc2)cc1 was read as TDP1 cell CPT inconclusive, D3 antag inactive, D3 ag inactive, ClpP mod inactive, TDP1 cell noCPT inconclusive and IL1B secr inh -100.
For Cc1cccc(-n2c(C)c(-c3ccccc3)[nH]c2=S)c1 the results were TDP1 cell CPT inconclusive, D3 antag inactive, D3 ag inactive, ClpP mod inactive, TDP1 cell noCPT inconclusive and IL1B secr inh inactive.
Screening CCOC(=O)N1CCN(S(=O)(=O)c2ccc(OCC(=O)OC)cc2)CC1 returned TDP1 cell CPT inactive, D3 antag inactive, D3 ag inactive, ClpP mod inactive, TDP1 cell noCPT inactive and IL1B secr inh -64.
`O=C(O)Cc1sc(-c2ccccc2)nc1-c1ccccc1` gave TDP1 cell CPT inactive, D3 antag inactive, D3 ag inactive, ClpP mod 31.6µM, TDP1 cell noCPT inactive and IL1B secr inh inactive.
For Cc1c(CNCc2ccc(Cl)cc2)c(C(=O)O)c(C)n1Cc1ccc(F)cc1 the results were TDP1 cell CPT inconclusive, D3 ag inactive, ClpP mod inactive and TDP1 cell noCPT inconclusive.
CC(=O)c1c(C)[nH]c(C(=O)CSc2nnc(C)s2)c1C was read as TDP1 cell CPT inconclusive, D3 antag inactive, D3 ag inactive, ClpP mod inactive, TDP1 cell noCPT inconclusive and IL1B secr inh inactive.
CC(C)C(NS(C)(=O)=O)c1nnc2n1CCN(Cc1ccc(Cl)cc1)CC2 (stereo not drawn) was read as TDP1 cell CPT inactive[9.04 µM] and TDP1 cell noCPT inconclusive.
`CCOC(=O)c1ccc(N2C(=O)c3n[nH]c(-c4ccco4)c3C2c2ccccc2OC)cc1` (stereo not drawn) gave TDP1 cell CPT 18µM, D3 ag inactive, ClpP mod inactive and TDP1 cell noCPT 6.5µM.
For CN(C)c1ccc(/C=C/C=N/Nc2nc(N3CCOCC3)nc(N3CCOCC3)n2)cc1 the results were TDP1 cell CPT 16µM, D3 antag inactive, D3 ag inactive, ClpP mod inactive, TDP1 cell noCPT inconclusive and IL1B secr inh inactive.
`Cc1nnc(N2CCC(C(=O)NC3CCC(C)CC3)CC2)c2nn(-c3ccc(Cl)cc3)c(C)c12` (stereo not drawn) gave TDP1 cell CPT inactive, D3 antag inactive, D3 ag inactive, ClpP mod inactive, TDP1 cell noCPT inactive and IL1B secr inh inactive.
C[C@@H]1CCCCO[C@H](CN(C)Cc2ccc(Cl)c(Cl)c2)[C@H](C)CN([C@@H](C)CO)C(=O)c2cc(NC(=O)Nc3ccc(F)cc3)ccc2O1 was read as TDP1 cell CPT 9.2µM, D3 antag inactive, D3 ag inactive, ClpP mod inactive, TDP1 cell noCPT 5.8µM and IL1B secr inh inconclusive.
Screening COC(=O)c1cc2sc(C)cc2n1CC(=O)Nc1ccc(C)c(C)c1 returned TDP1 cell CPT inconclusive, D3 ag inactive, ClpP mod inactive and TDP1 cell noCPT inconclusive.
`COc1ccc(NC(=O)CSCc2cnn(-c3ccccc3)c2-n2cccc2)cc1` gave TDP1 cell CPT inconclusive, D3 ag inactive, ClpP mod inactive and TDP1 cell noCPT 16µM.
Screening Cc1ccc(CNC(=O)c2ccc(N3CCC4(CC3)CC(c3ccccc3)=NO4)c(N)c2)cc1 returned TDP1 cell CPT 2.6µM, D3 antag inactive, D3 ag 34, ClpP mod 8.9µM, TDP1 cell noCPT inconclusive and IL1B secr inh inactive.
For Cc1ccc(-n2nc(C(=O)N3CCN(c4ccccc4)CC3)c(=O)n(C)c2=O)cc1 the results were TDP1 cell CPT inactive, D3 ag inactive, ClpP mod inactive and TDP1 cell noCPT inactive.
`CCCCC(=O)Nc1ccc(C(=O)OCc2cc(=O)n3nc(C4CC4)sc3n2)cc1` gave TDP1 cell CPT inactive, D3 ag inactive, ClpP mod inactive and TDP1 cell noCPT inconclusive.
`CCOc1ccc2c(c1)-c1c(ssc1=S)C(C)(C)N2` gave TDP1 cell CPT inconclusive, D3 antag -74, D3 ag inactive, ClpP mod inactive, TDP1 cell noCPT 18µM and IL1B secr inh inactive.
For CCN1CCC(N(Cc2ccc3c(c2)OCO3)C(=O)Nc2ccccc2OC)CC1 the results were TDP1 cell CPT inconclusive, D3 ag inactive, ClpP mod inactive and TDP1 cell noCPT inconclusive.
CCCOP(=O)(c1ccccc1)c1ccccc1 was read as TDP1 cell CPT 21µM, D3 antag inactive, D3 ag inactive, ClpP mod inactive, TDP1 cell noCPT inconclusive and IL1B secr inh inactive.
For Cc1c(C(=O)Nc2ccc(S(=O)(=O)N(C)C3CCN(C)CC3)cc2)oc2ccccc12 the results were TDP1 cell CPT 20.6µM, D3 antag inactive, D3 ag inactive, ClpP mod inactive, TDP1 cell noCPT 18.4µM and IL1B secr inh -52.3.
Screening CCOc1ccc(NC(=O)CN2CCN(CC(=O)Nc3ccc(Cl)c(C(F)(F)F)c3)CC2)cc1 returned TDP1 cell CPT 12µM, D3 antag inactive, D3 ag inactive, ClpP mod inactive, TDP1 cell noCPT 9.2µM and IL1B secr inh -59.
C=CCNc1nc(NCCCN2CCCC2=O)c2sc(-c3ccccc3)cc2n1 was read as TDP1 cell CPT 18µM, D3 antag inactive, D3 ag inactive, ClpP mod inactive and TDP1 cell noCPT 21µM.
For CC[n+]1ccnc2ccccc21 the results were TDP1 cell CPT 2.2µM, ClpP mod inconclusive and TDP1 cell noCPT 2.8µM.
CCSc1nc(-c2ccc(OC)cc2)ccc1C#N was read as TDP1 cell CPT inactive, D3 antag inactive, D3 ag inactive, ClpP mod 28µM, TDP1 cell noCPT inactive and IL1B secr inh inactive.
